Test results reported in PubChem BioAssay (Tox21).
Values joined by “and” are separate entries in the source; they are usually repeats but may differ in a detail not shown here. Equal entries are not always repeated. Results filed as inconclusive are left out. Active and inactive are the calls of the source. Unless noted, the call rests on the fitted dose curve.

Experiments:
[1] = Nuclear factor erythroid 2-related factor 2/antioxidant responsive element (Nrf2/ARE) small molecule agonists: luciferase reporter gene qHTS assay in human keratinocytes (AID 1919969); further: nearly all actives have a fitted effect of over 35% in size; further: potency means the concentration at half of the fitted maximal effect
[2] = target: KiSS-1 receptor (Homo sapiens) (UniProt Q969F8); assay: Human kisspeptin (KISS1R) small molecule agonists, calcium flux assay in KISS1R-HEK293 cells (AID 1920064; active means well fitted activation curve with a large enough effect in the repeat runs)
How it was run: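 After overnight (18 h) culture at 37 C/5% CO2, human KISS1R-HEK293 cells received calcium dye for 1 h, then test compound; emission at 540 nm (excitation 480 nm) was tracked for 3 min.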

[3] = G protein-coupled receptor (GPCR) small molecule agonists, calcium flux assay: HEK293 wild type cell line counter screen (AID 1920065)
How it was run: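 Following 18 h incubation at 37 C/5% CO2, plates got calcium dye for 1 h; compounds, ATP or DMSO were then pinned in and fluorescence followed kinetically (480/540 nm).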

[4] = p53 small molecule agonists, cell-based qHTS assay with human liver microsomes (AID 1963577)
How it was run: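 Compounds act here after metabolic activation: human liver microsomes and NADPH, both at 0.5 mg/mL final, were co-added to p53RE-bla cells. Incubation ran 16 h at 37 C, followed by LiveBLAzer detection.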

[5] = p53 small molecule agonists, cell-based qHTS assay with rat liver microsomes (AID 1963578)
How it was run: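 Read-out is beta-lactamase reporter fluorescence (LiveBLAzer, 2 h, room temperature, dark) in p53RE-bla cells treated 16 h at 37 C with compound, rat liver microsomes and NADPH, both 0.5 mg/mL final.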

[6] = p53 small molecule agonists, cell-based qHTS assay: qHTS cell viability counter screen (AID 1963581); further: nearly all actives have a fitted effect of over 45% in size; further: potency means the concentration at half of the fitted maximal effect
How it was run: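 qHTS counter screen: 16 h compound exposure at 37 C of p53RE-bla HCT-116 cells (4,000 per well, seeded 5 h prior), cell viability by ATP luminescence.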

[7] = p53 small molecule agonists, cell-based qHTS assay (AID 1963582; active means well fitted activation curve with a large enough effect in the signal ratio in the repeat runs, not every such curve was filed as active; the % refers to the signal ratio)
How it was run: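 Measured: fluorescence from cleaved LiveBLAzer substrate. System: p53RE-bla cells, 16 h compound treatment at 37 C, 2 h substrate step at room temperature.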

[8] = target: 5-hydroxytryptamine receptor 2A (Homo sapiens) (UniProt P28223); assay: 5-hydroxytryptamine receptor 2A (HTR2A) small molecule antagonists, cell-based qHTS assay (AID 1963586); further: nearly all actives have a fitted effect of over 45% in size
How it was run: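 CHO cells stably expressing human HTR2A were plated for 18 h at 37 C, then loaded with calcium dye for 1 h. Compounds were preincubated 5 min at room temperature before DOI (4 nM solution) was added. Kinetic fluorescence was read for 3 min.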

[9] = target: 5-hydroxytryptamine receptor 2A (Homo sapiens) (UniProt P28223); assay: 5-hydroxytryptamine receptor 2A (HTR2A) small molecule agonists, cell-based qHTS assay (AID 1963587); further: nearly all actives have a fitted effect of over 30% in size; further: potency means the concentration at half of the fitted maximal effect
How it was run: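 CHO cells stably expressing human HTR2A, plated 18 h, loaded with calcium dye 1 h at 37 C. Agonist mode: compounds added and intracellular calcium fluorescence recorded kinetically for 2 min at 1 sec intervals.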

[10] = target: Muscarinic acetylcholine receptor M1 (Homo sapiens) (UniProt P11229); assay: Cholinergic receptor muscarinic 1 (CHRM1) small molecule antagonists, cell-based qHTS assay (AID 1963588); further: nearly all actives have a fitted effect of over 40% in size; further: potency means the concentration at half of the fitted maximal effect
How it was run: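 Compounds were tested at 15 concentrations in three independent runs. Dye-loaded CHRM1-CHO cells were exposed 5 min at room temperature before stimulation by acetylcholine added at 50nM. Intracellular calcium was read kinetically on FDSS for 3 min.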

[11] = target: Muscarinic acetylcholine receptor M1 (Homo sapiens) (UniProt P11229); assay: Cholinergic receptor muscarinic 1 (CHRM1) small molecule agonists, cell-based qHTS assay (AID 1963589); further: nearly all actives have a fitted effect of over 35% in size
How it was run: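 Kinetic fluorescence (1 s intervals) of calcium-sensitive dye in human M1 CHO cells after compound addition; cells pre-incubated 18 h at 37 C/5% CO2 and dye-loaded 1 h.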

[12] = target: Beta-2 adrenergic receptor (Homo sapiens) (UniProt P07550); assay: Adrenergic beta2 receptor (ADRB2) small molecule antagonists, cell-based qHTS assay (AID 1963592); further: nearly all actives have a fitted effect of over 50% in size; further: potency means the concentration at half of the fitted maximal effect
How it was run: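 Assay format: CHO-ADRB2 cells, 18-20hr seeding at 37C/5% CO2, then compound plus 1nM isoproterenol agonist mix for 0.5hr RT. Homogeneous time-resolved fluorescence cAMP detection after 1hr, expressed as 665/615 nm ratio.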

[13] = target: D(2) dopamine receptor (Homo sapiens) (UniProt P14416); assay: Dopamine D2 receptor (DRD2) small molecule agonists, cell-based qHTS assay (AID 1963594); further: nearly all actives have a fitted effect of over 35% in size
How it was run: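 HEK293 cells stably expressing human DRD2, pre-treated with PDE inhibitor Ro20-1724 (0.1 mM final) and compound 10 min at room temperature, then stimulated with NKH477 (200nM […]) for 30 min. cAMP read by HTRF (665/620 nm).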

[14] = target: D(2) dopamine receptor (Homo sapiens) (UniProt P14416); assay: Dopamine D2 receptor (DRD2) small molecule antagonists, cell-based qHTS assay (AID 1963595; active means well fitted inhibition curve with a large enough effect in the signal ratio in the repeat runs, with a control signal flat; the % refers to the signal ratio; further: potency means the concentration at half of the fitted maximal effect)
How it was run: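 HTRF cAMP read-out at 665 and 620 nm emission (340 nm excitation). Antagonist mode: compounds were tested against 12 nM quinpirole in DRD2-HEK293 cells, with 200 nM NKH477 raising cAMP and 0.1 mM Ro20-1724 blocking its breakdown.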

[15] = p53 small molecule agonists, cell-based qHTS assay with human liver microsomes: qHTS cell viability counter screen (AID 1963579); further: nearly all actives have a fitted effect of over 45% in size; further: potency means the concentration at half of the fitted maximal effect
How it was run: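 Cells carrying the p53 response-element beta-lactamase reporter are treated for 16 h at 37 C with test compounds in the presence of human liver microsomes and NADPH (both 0.5 mg/mL final); ATP-based CellTiter-Glo luminescence then reports viability.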

[16] = p53 small molecule agonists, cell-based qHTS assay with rat liver microsomes: qHTS cell viability counter screen (AID 1963580); further: nearly all actives have a fitted effect of over 45% in size; further: potency means the concentration at half of the fitted maximal effect
How it was run: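 After the beta-lactamase ratio was read, CellTiter-Glo was added to the same wells and luminescence measured at 30 min; cells had been treated 16 h at 37 C with compounds, rat liver microsomes and NADPH (0.5 mg/mL final each).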

[17] = cAMP Responsive Elements (CRE) small molecule agonists, cell-based qHTS assay (AID 1963590)
How it was run: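 Test agents in DMSO were incubated 3 h at 37 C/5% CO2 with CRE-bla HEK 293T cells seeded 18 h earlier; LiveBLAzer B/G FRET substrate was added and read after 2 h at room temperature.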

[18] = target: Gonadotropin-releasing hormone receptor (Homo sapiens) (UniProt P30968); assay: Human gonadotropin-releasing hormone receptor (GnRHR) small molecule agonists, calcium flux assay in GnRHR-HEK293 cells (AID 1920063); further: nearly all actives have a fitted effect of over 35% in size
How it was run: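 Stable human GnRHR HEK293 line. 18 h plating, then calcium dye for 1 h at 37 C. Agonist-mode compound addition from DMSO stocks; fluorescence monitored 3 min.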

[19] = cAMP Responsive Elements (CRE) small molecule antagonists, cell-based qHTS assay (AID 1963591; active means well fitted inhibition curve with a large enough effect in the signal ratio in the repeat runs, not every such curve was filed as active; the % refers to the signal ratio)
How it was run: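 Reporter line CRE-bla HEK 293T in dialyzed-FBS DMEM; cells preincubated 18 h, treated 3 h with compound plus NKH477 (0.25 uM final); LiveBLAzer FRET, 2 h RT.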

[20] = target: Beta-2 adrenergic receptor (Homo sapiens) (UniProt P07550); assay: Adrenergic beta2 receptor (ADRB2) small molecule agonists, cell-based qHTS assay (AID 1963593);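 further: CHO cells stably overexpressing human ADRB2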
How it was run: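 CHO cells stably over-expressing ADRB2 were plated overnight at 37C, then dosed with compounds plus a stimulation mix containing 100uM IBMX and 25uM Ro-20-1724 for 0.5hr at room temperature. cAMP was measured by HTRF competition, 1hr.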
On the % scale 0 is the no-effect control and ±100 the full control effect.

D(2) dopamine receptor (Homo sapiens), sequence (P14416 whole entry, looked up): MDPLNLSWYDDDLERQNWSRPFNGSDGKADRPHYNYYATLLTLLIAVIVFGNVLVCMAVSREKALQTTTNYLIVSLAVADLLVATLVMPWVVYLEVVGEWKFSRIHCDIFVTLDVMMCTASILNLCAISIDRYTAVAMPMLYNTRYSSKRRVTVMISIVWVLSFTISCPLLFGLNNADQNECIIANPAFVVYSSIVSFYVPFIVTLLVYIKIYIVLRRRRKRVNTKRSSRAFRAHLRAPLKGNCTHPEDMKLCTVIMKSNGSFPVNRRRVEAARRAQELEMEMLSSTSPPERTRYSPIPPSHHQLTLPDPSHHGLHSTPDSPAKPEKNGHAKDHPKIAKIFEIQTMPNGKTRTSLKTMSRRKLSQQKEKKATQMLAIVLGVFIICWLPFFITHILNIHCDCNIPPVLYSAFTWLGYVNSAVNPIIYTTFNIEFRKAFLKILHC
Beta-2 adrenergic receptor (Homo sapiens), sequence (P07550 whole entry, looked up): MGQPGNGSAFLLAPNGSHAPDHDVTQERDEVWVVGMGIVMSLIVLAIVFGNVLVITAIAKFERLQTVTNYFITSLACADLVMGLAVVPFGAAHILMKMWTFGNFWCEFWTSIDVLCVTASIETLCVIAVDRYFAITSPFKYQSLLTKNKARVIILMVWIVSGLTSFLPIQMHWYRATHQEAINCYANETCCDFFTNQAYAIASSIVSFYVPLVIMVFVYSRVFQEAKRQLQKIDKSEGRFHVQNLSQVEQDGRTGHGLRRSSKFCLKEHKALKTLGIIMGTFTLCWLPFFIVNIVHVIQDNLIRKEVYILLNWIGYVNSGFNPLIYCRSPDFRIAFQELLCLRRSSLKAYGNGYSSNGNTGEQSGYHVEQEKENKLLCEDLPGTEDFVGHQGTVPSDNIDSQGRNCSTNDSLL
Muscarinic acetylcholine receptor M1 (Homo sapiens), sequence (P11229 whole entry, looked up): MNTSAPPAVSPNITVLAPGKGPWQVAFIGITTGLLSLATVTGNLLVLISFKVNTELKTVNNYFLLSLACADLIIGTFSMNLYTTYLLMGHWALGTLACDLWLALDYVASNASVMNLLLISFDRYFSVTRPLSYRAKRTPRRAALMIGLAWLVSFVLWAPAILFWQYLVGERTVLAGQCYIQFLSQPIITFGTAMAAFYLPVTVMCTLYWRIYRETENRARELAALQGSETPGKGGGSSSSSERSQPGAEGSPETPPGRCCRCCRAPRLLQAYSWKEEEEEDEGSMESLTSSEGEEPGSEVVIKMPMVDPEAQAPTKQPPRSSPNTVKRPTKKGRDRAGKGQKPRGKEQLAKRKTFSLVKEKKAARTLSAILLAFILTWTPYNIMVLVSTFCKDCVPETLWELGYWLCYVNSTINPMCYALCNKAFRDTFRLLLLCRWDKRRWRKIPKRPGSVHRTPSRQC
5-hydroxytryptamine receptor 2A (Homo sapiens), sequence (P28223 whole entry, looked up): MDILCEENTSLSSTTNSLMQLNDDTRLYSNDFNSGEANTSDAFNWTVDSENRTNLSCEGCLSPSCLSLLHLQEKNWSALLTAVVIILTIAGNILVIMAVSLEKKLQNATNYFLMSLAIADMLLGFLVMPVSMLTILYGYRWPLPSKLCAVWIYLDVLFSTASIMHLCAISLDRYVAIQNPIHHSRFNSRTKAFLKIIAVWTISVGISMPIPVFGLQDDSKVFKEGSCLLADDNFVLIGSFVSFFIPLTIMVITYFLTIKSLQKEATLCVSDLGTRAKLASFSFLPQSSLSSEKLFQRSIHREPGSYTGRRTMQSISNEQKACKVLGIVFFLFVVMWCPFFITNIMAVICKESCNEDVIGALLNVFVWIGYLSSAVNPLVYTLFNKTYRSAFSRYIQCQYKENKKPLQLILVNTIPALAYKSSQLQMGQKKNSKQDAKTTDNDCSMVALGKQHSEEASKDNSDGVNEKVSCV
Gonadotropin-releasing hormone receptor (Homo sapiens), sequence (P30968 whole entry, looked up): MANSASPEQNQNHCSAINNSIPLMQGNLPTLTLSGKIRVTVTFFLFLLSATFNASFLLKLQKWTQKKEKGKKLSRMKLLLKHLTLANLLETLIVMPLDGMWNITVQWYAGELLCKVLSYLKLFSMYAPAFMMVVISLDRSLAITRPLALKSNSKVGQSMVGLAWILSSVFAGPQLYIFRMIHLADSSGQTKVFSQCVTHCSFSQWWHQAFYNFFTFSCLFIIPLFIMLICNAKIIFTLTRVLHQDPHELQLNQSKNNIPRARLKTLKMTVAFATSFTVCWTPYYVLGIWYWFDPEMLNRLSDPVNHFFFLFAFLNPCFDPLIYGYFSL
KiSS-1 receptor (Homo sapiens), sequence (Q969F8 whole entry, looked up): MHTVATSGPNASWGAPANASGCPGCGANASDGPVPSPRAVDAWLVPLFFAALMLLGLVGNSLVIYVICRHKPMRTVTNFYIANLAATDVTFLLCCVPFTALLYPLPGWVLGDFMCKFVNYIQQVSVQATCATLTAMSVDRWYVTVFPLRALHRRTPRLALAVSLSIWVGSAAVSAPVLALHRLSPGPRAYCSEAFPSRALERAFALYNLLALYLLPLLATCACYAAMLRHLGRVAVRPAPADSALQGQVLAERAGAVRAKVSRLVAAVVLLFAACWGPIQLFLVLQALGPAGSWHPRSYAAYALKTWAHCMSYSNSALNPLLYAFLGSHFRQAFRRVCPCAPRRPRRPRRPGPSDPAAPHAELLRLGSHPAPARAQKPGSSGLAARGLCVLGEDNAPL

Cc1cc(C2CC2)nc(Nc2ccccc2)n1
inactive: Potency [2] | Potency [3] | Potency [4] | Potency [5] | Potency [6] | Potency [7] | Potency [8] | Potency [9] | Potency [11] | Potency [13] | Potency [14]
active: Potency [1] 68.6 µM | Potency [10] 14.9 µM | Potency [12] 54.5 µM

Oc1ccc(C2(c3ccc(O)cc3)CCCCC2)cc1
inactive: Potency [1] | Potency [2] | Potency [3] | Potency [4] | Potency [5] | Potency [16] | Potency [8] | Potency [10] | Potency [17] | Potency [13] | Potency [14]
active: Potency [15] 43.3 µM

CCC[CH2][Sn]([CH2]CCC)([CH2]CCC)[O][Sn]([CH2]CCC)([CH2]CCC)[CH2]CCC
inactive: activation [2] 9.21% [at 6.97 µM] | activation [3] 2.41% [at 5.23 µM] | activation [4] -15.1% [at 5.99 µM] | activation [5] -3.45% [at 5.99 µM] | activity, negative = inhibition [10] 0.927% [at 5.58 µM] | activation [11] 7.77% [at 6.97 µM] | activation [13] 2.93% [at 8.39 µM]
active: Potency [1] 0.533 µM | Potency [16] 1 µM | Potency [6] 0.893 µM | Potency [12] 1.68 µM | Potency [14] 2.12 µM

CNC(=O)O/N=C(/CSC)C(C)(C)C
inactive: Potency [1] | Potency [2] | Potency [3] | Potency [16] | Potency [6] | Potency [7] | Potency [8] | Potency [9] | Potency [10] | Potency [17] | Potency [12] | Potency [13] | Potency [14]

COP(=O)(OC)OC(Br)C(Cl)(Cl)Br (stereo not given)
active: Potency [1] 27.3 µM and 54.5 µM
inactive: Potency [18] | Potency [3] | Potency [15] | Potency [16] | Potency [6] | Potency [8] | Potency [9] | Potency [10] | Potency [17] | Potency [19] | Potency [12] | Potency [13] | Potency [14]

Nc1ccc([N+](=O)[O-])cc1Cl
inactive: Potency [18] | Potency [2] | Potency [3] | Potency [4] | Potency [5] | Potency [15] | Potency [16] | Potency [6] | Potency [7] | Potency [9] | Potency [10] | Potency [11] | Potency [17] | Potency [20] | Potency [14]

NNC(=O)c1cccnc1
inactive: Potency [18] | Potency [2] | Potency [3] | Potency [4] | Potency [5] | Potency [15] | Potency [16] | Potency [6] | Potency [7] | Potency [8] | Potency [9] | Potency [10] | Potency [11] | Potency [17] | Potency [19] | Potency [12] | Potency [14]

BrC(Br)C(Br)(Br)Br
active: Potency [9] 55.3 µM
inactive: Potency [1] | Potency [2] | Potency [3] | Potency [4] | Potency [5] | Potency [16] | Potency [6] | Potency [8] | Potency [10] | Potency [11] | Potency [12] | Potency [13] | Potency [14]

O=C1C[C@@H]2OCC=C3CN4CC[C@]56c7ccccc7N1[C@H]5[C@H]2[C@H]3C[C@H]46
inactive: Potency [18] | Potency [2] | Potency [3] | Potency [4] | Potency [5] | Potency [15] | Potency [16] | Potency [6] | Potency [7] | Potency [17] | Potency [19] | Potency [12] | Potency [13] | Potency [14]
